Test results taken from paper PMC7862700, “An all-to-all approach to the identification of sequence-specific readers for epigenetic DNA modifications on cytosine”.

Tests used:
Test in all cases: DAPPL (digital affinity profiling via proximity ligation, sequencing); 10 mM Tris-HCl pH 7.5, 50 mM NaCl, 1 mM DTT, 4% glycerol, room temperature, 30 min; GST-TFs on glutathione beads, 16-mer random dsDNA library, 0.1% formaldehyde crosslink after washing; high values mean tight binding
Settings in all cases: protein: recombinant; tags: N-terminal GST; dsDNA, one strand shown
ETV1 = ETV1 (Homo sapiens, UniProt P50549 1-477)
Outline: (§1)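 Each value of binding signal is a hexamer's read frequency for a factor divided by the same hexamer's frequency in the tag-only sample. Barcoded, bead-captured GST fusions of human transcription factors made in yeast were pooled with that sample and incubated with 200 nmole of a random double-stranded 16-mer DNA library in Tris/NaCl/DTT/glycerol buffer at room temperature for 30 min. Washing, 0.1% formaldehyde crosslinking, proximity ligation, PCR and Illumina NextSeq500 sequencing followed.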

ERF = biological target: T1, ERF (Homo sapiens, UniProt P50548 1-548)
T1 sequence: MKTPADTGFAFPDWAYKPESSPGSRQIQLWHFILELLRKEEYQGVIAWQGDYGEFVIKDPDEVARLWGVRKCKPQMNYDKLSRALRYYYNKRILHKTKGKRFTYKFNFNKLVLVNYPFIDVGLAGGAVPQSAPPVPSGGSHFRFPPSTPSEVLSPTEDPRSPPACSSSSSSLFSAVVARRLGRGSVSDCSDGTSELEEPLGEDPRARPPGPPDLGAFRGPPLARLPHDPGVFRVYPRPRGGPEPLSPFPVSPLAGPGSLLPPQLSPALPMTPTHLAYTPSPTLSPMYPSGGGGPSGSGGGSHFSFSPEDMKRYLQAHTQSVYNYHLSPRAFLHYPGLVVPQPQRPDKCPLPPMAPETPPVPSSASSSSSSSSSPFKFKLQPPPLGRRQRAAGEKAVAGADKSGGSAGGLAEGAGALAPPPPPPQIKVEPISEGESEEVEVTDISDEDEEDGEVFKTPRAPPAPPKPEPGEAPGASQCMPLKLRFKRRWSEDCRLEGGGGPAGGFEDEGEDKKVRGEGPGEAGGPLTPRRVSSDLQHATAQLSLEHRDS
Outline: as §1

ETV3L = biological target: T2, ETV3L (Homo sapiens, UniProt Q6ZN32 1-361)
T2 sequence: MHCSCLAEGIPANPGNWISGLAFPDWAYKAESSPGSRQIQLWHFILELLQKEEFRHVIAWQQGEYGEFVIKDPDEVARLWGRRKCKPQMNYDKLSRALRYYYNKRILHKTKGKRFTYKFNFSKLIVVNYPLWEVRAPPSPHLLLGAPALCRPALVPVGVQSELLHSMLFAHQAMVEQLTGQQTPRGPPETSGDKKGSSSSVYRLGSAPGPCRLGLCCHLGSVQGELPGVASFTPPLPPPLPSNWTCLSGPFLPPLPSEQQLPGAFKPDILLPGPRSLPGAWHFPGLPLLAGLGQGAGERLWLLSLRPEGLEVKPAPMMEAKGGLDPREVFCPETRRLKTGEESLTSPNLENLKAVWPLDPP
Outline: as §1

ETS2 = biological target: T3, ETS2 (Homo sapiens, UniProt P15036 1-469)
T3 sequence: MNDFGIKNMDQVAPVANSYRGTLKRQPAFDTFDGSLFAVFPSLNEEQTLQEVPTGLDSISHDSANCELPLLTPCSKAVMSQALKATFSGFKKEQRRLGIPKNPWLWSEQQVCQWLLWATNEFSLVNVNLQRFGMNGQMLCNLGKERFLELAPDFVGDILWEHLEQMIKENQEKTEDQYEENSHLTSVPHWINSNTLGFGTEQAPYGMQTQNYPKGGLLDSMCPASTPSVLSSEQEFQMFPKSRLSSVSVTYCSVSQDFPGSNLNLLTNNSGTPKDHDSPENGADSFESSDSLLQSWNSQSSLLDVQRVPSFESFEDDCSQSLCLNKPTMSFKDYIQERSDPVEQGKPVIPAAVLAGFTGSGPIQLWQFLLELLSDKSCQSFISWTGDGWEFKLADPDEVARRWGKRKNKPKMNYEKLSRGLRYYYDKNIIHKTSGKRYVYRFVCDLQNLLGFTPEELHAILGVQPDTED
Outline: as §1

SPDEF = biological target: T4, SPDEF (Homo sapiens, UniProt O95238 1-335)
T4 sequence: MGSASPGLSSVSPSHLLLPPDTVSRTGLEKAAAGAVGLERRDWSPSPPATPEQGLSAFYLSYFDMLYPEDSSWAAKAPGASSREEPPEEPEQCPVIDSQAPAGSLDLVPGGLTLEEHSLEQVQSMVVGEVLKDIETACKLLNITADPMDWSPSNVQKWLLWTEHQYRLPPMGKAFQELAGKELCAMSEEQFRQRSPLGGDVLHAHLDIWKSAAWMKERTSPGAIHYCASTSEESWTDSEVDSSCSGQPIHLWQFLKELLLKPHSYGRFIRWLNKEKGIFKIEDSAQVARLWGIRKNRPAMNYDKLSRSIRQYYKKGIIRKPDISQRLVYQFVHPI
Outline: as §1

ETV7 = biological target: T5, ETV7 (Homo sapiens, UniProt Q9Y603 1-341)
T5 sequence: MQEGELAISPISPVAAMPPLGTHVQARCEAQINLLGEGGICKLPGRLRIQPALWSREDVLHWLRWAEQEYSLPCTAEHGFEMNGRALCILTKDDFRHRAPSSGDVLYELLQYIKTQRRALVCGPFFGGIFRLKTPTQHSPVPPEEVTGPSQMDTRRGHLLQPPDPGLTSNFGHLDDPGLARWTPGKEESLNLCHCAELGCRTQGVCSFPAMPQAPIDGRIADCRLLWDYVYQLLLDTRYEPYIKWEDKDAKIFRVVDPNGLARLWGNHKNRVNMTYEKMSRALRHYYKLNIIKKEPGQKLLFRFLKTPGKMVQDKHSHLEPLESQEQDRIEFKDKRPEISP
Outline: as §1

ELF5 = biological target: T6, ELF5 (Homo sapiens, UniProt Q9UKW6-2 1-255)
T6 sequence: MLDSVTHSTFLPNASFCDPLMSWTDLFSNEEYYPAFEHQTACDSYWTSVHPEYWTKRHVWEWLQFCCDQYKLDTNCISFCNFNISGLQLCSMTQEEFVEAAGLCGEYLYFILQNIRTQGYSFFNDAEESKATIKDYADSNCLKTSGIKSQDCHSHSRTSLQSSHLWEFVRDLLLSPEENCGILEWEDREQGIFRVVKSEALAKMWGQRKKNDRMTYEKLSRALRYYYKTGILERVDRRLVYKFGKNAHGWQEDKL
Outline: as §1

ETV3 = biological target: T7, ETV3 (Homo sapiens, UniProt P41162-2 1-143)
T7 sequence: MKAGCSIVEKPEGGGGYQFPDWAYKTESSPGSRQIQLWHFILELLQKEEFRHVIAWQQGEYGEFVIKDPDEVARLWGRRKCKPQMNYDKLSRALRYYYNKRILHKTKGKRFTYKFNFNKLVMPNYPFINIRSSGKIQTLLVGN
Outline: as §1

ETV6 = ETV6 (Homo sapiens, UniProt P41212 1-452)
Outline: as §1

Chain of ETV6 (P41212 whole entry): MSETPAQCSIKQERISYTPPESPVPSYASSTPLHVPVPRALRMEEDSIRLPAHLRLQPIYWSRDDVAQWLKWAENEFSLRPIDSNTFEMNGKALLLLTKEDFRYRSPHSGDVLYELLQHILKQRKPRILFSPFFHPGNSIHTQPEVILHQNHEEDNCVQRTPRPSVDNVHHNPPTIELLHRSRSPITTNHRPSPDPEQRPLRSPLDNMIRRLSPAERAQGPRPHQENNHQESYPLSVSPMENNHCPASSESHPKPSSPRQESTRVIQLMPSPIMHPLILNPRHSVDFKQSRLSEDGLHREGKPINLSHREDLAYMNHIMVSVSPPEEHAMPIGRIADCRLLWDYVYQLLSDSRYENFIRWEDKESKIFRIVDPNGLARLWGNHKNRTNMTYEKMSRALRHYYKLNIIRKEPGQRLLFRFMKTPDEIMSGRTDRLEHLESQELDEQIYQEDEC
Chain of ETV1 (P50549 whole entry, the tested form may be a part): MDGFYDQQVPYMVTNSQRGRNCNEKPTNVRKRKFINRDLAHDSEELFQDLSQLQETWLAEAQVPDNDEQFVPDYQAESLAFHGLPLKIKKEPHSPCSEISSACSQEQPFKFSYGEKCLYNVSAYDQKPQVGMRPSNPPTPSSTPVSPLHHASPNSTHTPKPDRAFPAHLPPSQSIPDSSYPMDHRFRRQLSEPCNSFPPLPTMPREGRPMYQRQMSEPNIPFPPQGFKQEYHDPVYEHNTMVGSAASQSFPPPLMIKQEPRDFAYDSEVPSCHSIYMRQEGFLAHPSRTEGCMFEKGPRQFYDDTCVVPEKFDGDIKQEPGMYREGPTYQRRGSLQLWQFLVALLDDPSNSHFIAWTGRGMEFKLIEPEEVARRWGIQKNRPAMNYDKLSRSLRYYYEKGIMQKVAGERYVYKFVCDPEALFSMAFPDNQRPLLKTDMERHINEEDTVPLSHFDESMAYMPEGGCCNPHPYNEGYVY

TGACTC
binding signal (ETV1): 1.33 fold enrichment (6-mer frequency, TF over GST control)
binding signal (ERF): 1.21 fold enrichment (6-mer frequency, TF over GST control)
binding signal (ETV3L): 1.21 fold enrichment (6-mer frequency, TF over GST control)
binding signal (ETS2): 1.38 fold enrichment (6-mer frequency, TF over GST control)
binding signal (SPDEF): 1.27 fold enrichment (6-mer frequency, TF over GST control)
binding signal (ETV7): 1.41 fold enrichment (6-mer frequency, TF over GST control)
binding signal (ELF5): 1.28 fold enrichment (6-mer frequency, TF over GST control)
binding signal (ETV3): 1.32 fold enrichment (6-mer frequency, TF over GST control)
binding signal (ETV6): 1.28 fold enrichment (6-mer frequency, TF over GST control)
